Results filed as inconclusive are left out. Active and inactive are the calls of the source. Unless noted, the call rests on the fitted dose curve; in most records, active means well fitted cell-killing curve with a large enough effect; inconclusive means small, poorly fitted or top-dose-only effect, or effect the other way; inactive means no such curve, though single readings can be large or run the other way.
Experiments:
[1] = Quantitative High-Throughput drug screen in 47 multiple myeloma cell lines against the NCATS MIPE library collection: XG1_PLB cell viability assay (AID 1919866); further: nearly all actives have a fitted effect of over 35% in size; further: potency means the concentration at half of the fitted maximal effect
Method in brief: (§1)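 ATP-based CellTiter-Glo luminescence after 48 h drug exposure (37 °C, 5% CO2) of 500 myeloma cells per well. DMSO-only wells set 100% viability, media-only wells 0%; MIPE 4.0 library added by pin tool.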

[2] = Quantitative High-Throughput drug screen in 47 multiple myeloma cell lines against the NCATS MIPE library collection: VP6_DJ cell viability assay (AID 1919867); further: nearly all actives have a fitted effect of over 40% in size; further: potency means the concentration at half of the fitted maximal effect
Method in brief: as §1

[3] = Quantitative High-Throughput drug screen in 47 multiple myeloma cell lines against the NCATS MIPE library collection: UTMC2_PLB cell viability assay (AID 1919868); settings: CellTiter-Glo ATP luminescence, 48 h; viability (% of DMSO control): at 45.8 µM (top of the series) unless noted; further: nearly all actives have a fitted effect of over 55% in size; further: potency means the concentration at half of the fitted maximal effect
Method in brief: as §1

[4] = Quantitative High-Throughput drug screen in 47 multiple myeloma cell lines against the NCATS MIPE library collection: PE2_PLB cell viability assay (AID 1919869); further: nearly all actives have a fitted effect of over 35% in size; further: potency means the concentration at half of the fitted maximal effect
Method in brief: as §1

[5] = Quantitative High-Throughput drug screen in 47 multiple myeloma cell lines against the NCATS MIPE library collection: PCM6_Riken cell viability assay (AID 1919870); further: nearly all actives have a fitted effect of over 30% in size; further: potency means the concentration at half of the fitted maximal effect
Method in brief: as §1

[6] = Quantitative High-Throughput drug screen in 47 multiple myeloma cell lines against the NCATS MIPE library collection: RPMI8226_ATCC cell viability assay (AID 1919871); further: nearly all actives have a fitted effect of over 30% in size; further: potency means the concentration at half of the fitted maximal effect
Method in brief: as §1

[7] = Quantitative High-Throughput drug screen in 47 multiple myeloma cell lines against the NCATS MIPE library collection: OPM2_DSMZ cell viability assay (AID 1919872); further: nearly all actives have a fitted effect of over 30% in size; further: potency means the concentration at half of the fitted maximal effect
Method in brief: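 Steps: seed 500 cells per well; pin-transfer MIPE 4.0 library; incubate 48 h at 37C, 5% CO2, humidified; add CellTiter-Glo, 5 min room temperature; read luminescence.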

[8] = Quantitative High-Throughput drug screen in 47 multiple myeloma cell lines against the NCATS MIPE library collection: KMS11_JCRBsus cell viability assay (AID 1919873); further: nearly all actives have a fitted effect of over 50% in size; further: potency means the concentration at half of the fitted maximal effect
Method in brief: as §1

[9] = Quantitative High-Throughput drug screen in 47 multiple myeloma cell lines against the NCATS MIPE library collection: KMS28BM_JCRB cell viability assay (AID 1919874); further: nearly all actives have a fitted effect of over 35% in size; further: potency means the concentration at half of the fitted maximal effect
Method in brief: as §1

[10] = qHTS drug screen for cell cycle checkpoint inhibitors in PARPi-resistant BRCA-mutant ovarian cancer cell lines. (AID 1963452; calls by dose curve); settings: PEO1/OlaR viability, CellTiter-Glo luminescence, 96 h, stronger effect = lower value
Method in brief: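 PEO1, PEO4 and PEO1/OlaR ovarian cancer cells, 600 per well, exposed 96 h at 37C to a dilution series. Viability read by CellTiter-Glo luminescence, normalized to DMSO and empty wells; activity summarized as Z-AUC.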

[11] = qHTS for identification of novel therapeutic agents for treatment of microphthalmiaassociated transcription factor (MiT) renal cell carcinoma (RCC) (AID 1963991; calls by dose curve; further: potency means the concentration at half of the fitted maximal effect); settings: CellTiter-Glo, 48 h; for z-score: stronger effect = lower value
Method in brief: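 Three TFE3-fusion RCC cell lines (UOK109, UOK124, UOK145), 500 cells/well, were exposed to the 1912-compound MIPE 4.0 library for 48 hours at 37 C. Viability was read by CellTiter-Glo luminescence, normalised to DMSO (100%) and empty wells (0%), with 11-concentration curve fits.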

[12] = measured here: PEO1 parental Z-AUC
[13] = TFE3-RCC UOK109 viability, measured here: UOK109 Z-AUC
[14] = TFE3-RCC viability, measured here: UOK124 Z-AUC
[15] = TFE3-RCC viability, measured here: UOK145 Z-AUC

SMILES	Potency [1]	Potency [2]	Potency [3]	Potency [4]	Potency [5]	Potency [6]	Potency [7]	Potency [8]	Potency [9]	Z-AUC [10]	Z-AUC [10, 12]	Z-AUC ([10]; measured here: PEO4 Z-AUC)	Potency ([11]; TFE3-RCC UOK109 viability, active = Z-AUC below -0.8 in all three lines)	z-score [11, 13]	z-score [11, 14]	z-score [11, 15]
O=C(O)c1ccc2cc(-c3ccc(O)c(C45CC6CC(CC(C6)C4)C5)c3)ccc2c1	526 nM (active)	13200 nM (active)	264 nM (active)	1480 nM (active)	16600 nM (active)	11800 nM (active)	23500 nM (active)	1480 nM (active)	1320 nM (active)							
Cn1cncc1[C@@](N)(c1ccc(Cl)cc1)c1ccc2c(c1)c(-c1cccc(Cl)c1)cc(=O)n2C	332 nM (active)	14800 nM (active)	833 nM (active)	16600 nM (active)	20900 nM (active)	5260 nM (active)	11800 nM (active)	7430 nM (active)	20900 nM (active)	-0.153 (inactive)	0.145	-0.275				
Cc1[nH]nc2ccc(-c3cncc(OC[C@@H](N)Cc4ccccc4)c3)cc12	590 nM (active)	833 nM (active)	590 nM (active)	1180 nM (active)	526 nM (active)	5900 nM (active)	9350 nM (active)	1180 nM (active)	296 nM (active)	-1.08 (inactive)	-1.59	-1.81				
CC(C)c1cnn2c(NCc3ccccc3)cc(N[C@@H](CO)[C@H](O)CO)nc12	264 nM (active)	187 nM (active)	209 nM (active)	235 nM (active)	93.5 nM (active)	332 nM (active)	332 nM (active)	148 nM (active)	296 nM (active)	-1.87 (inactive)	-1.92	-1.77	372 nM (active)	-1.04	-0.933	-1.84
Cc1cnc(Nc2ccc(F)cc2Cl)nc1-c1c[nH]c(C(=O)N[C@H](CO)c2cccc(Cl)c2)c1	13200 nM (active)	5260 nM (active)	18700 nM (active)	6620 nM (active)	18700 nM (active)	20900 nM (active)	18700 nM (active)	16600 nM (active)	20900 nM (active)	0.276 (inactive)	0.0916	0.18				
O=C(C=Cc1cccc(S(=O)(=O)Nc2ccccc2)c1)NO	2410 nM (active)	855 nM (active)	1080 nM (active)	3820 nM (active)	2410 nM (active)	3400 nM (active)	3820 nM (active)	1210 nM (active)	1360 nM (active)							
CN1CCN(c2cc(C(=O)Nc3ccc4c(c3)-c3c(c(C(N)=O)nn3-c3ccc(F)cc3)CC4)c(Cl)cn2)CC1	3320 nM (active)	2960 nM (active)	2090 nM (active)	1480 nM (active)	2640 nM (active)	23500 nM (active)	26400 nM (active)	8330 nM (active)	8330 nM (active)	0.539 (inactive)	0.439	-0.0103				
Cc1cc(C(=O)N2CCN(c3cccc(Cl)c3)CC2)n(-c2ccccc2)n1	93.5 nM (active)	1320 nM (active)	833 nM (active)	3720 nM (active)	9350 nM (active)	5900 nM (active)	5900 nM (active)	148 nM (active)	132 nM (active)	-1.51 (inactive)	-1.82	-1.79				
CC(C)CC(=O)Nc1n[nH]c2c1CN(C(=O)C1CCN(C)CC1)C2(C)C	1660 nM (active)	1480 nM (active)	2350 nM (active)	2090 nM (active)	743 nM (active)	4180 nM (active)	2350 nM (active)	1480 nM (active)	2350 nM (active)	-0.913 (inactive)	-0.186	-0.504				
CC1COC2(CCN(c3nc(=O)c4cc(C(F)(F)F)cc([N+](=O)[O-])c4s3)CC2)O1 (stereo unspecified)	inactive	inactive	inactive	inactive	inactive	inactive	inactive	inactive	inactive	0.328 (inactive)	0.189	0.861		1.51	0.131	0.808
Cc1ccc(C(=O)Nc2cccc(C(F)(F)F)c2)cc1-c1ccc2nc(NCCN3CCOCC3)ncc2c1	4690 nM (active)	11800 nM (active)	5900 nM (active)	4690 nM (active)	5900 nM (active)	5900 nM (active)	18700 nM (active)	2960 nM (active)	18700 nM (active)	0.224 (inactive)	-0.409	-0.0261				
CNC(=O)c1c(F)cccc1Nc1nc(Nc2cc3c(cc2OC)CCN3C(=O)CN(C)C)nc2[nH]ccc12	2350 nM (active)	105 nM (active)	93.5 nM (active)	2640 nM (active)	9350 nM (active)	2350 nM (active)	11800 nM (active)	66.2 nM (active)	118 nM (active)	-0.375 (inactive)	-0.266	-0.708				
COc1cc(Nc2ncc(F)c(Nc3ccc4c(n3)N(COP(=O)(O)O)C(=O)C(C)(C)O4)n2)cc(OC)c1OC	662 nM (active)	1480 nM (active)	5260 nM (active)	1180 nM (active)	9350 nM (active)	20900 nM (active)	18700 nM (active)	2960 nM (active)		0.561 (inactive)	0.402	0.538				
